Measured values: PubChem BioAssay (NCI)
Compounds without any hit were thinned out: in the full panel of roughly 83,000, 20% have a hit.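 Cells were grown in 96-well plates and exposed to the test compound at a single concentration for 48 hours; results are reported as percent growth, with values below 10 considered active.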 Calls of active or inactive are those of the source.

What was measured:
Test in all cases: NCI-60 one-dose screen, 48 h (100 = growth as untreated, 0 = no growth, -100 = all killed)
NCI-H23 lung = conditions: 10 µM unless noted
NCI-H226 lung = conditions: 10 µM unless noted
NCI-H322M lung = conditions: 10 µM unless noted
NCI-H460 lung = conditions: 10 µM unless noted
HOP-92 NSCLC = conditions: 10 µM
NCI-H522 lung = conditions: 10 µM
A549/ATCC NSCLC = conditions: 10 µM unless noted
786-0 renal = conditions: 10 µM unless noted
COLO 205 colon = conditions: 10 µM unless noted

Measured: growth

N=C(N)N=Nc1ccc(NN=C(N)N)cc1
active: A549/ATCC NSCLC 8.54%
inactive: NCI-H23 lung 104% | NCI-H226 lung 81.5% | NCI-H322M lung 126% | NCI-H460 lung 85.8% | HOP-92 NSCLC 96% | NCI-H522 lung 88.1% | 786-0 renal 98.9% | COLO 205 colon 64.1%

O=S(=O)(Cc1cccc2c(CS(=O)(=O)c3ccc(Cl)cc3)cccc12)c1ccc(Cl)cc1
inactive: NCI-H23 lung 98% | NCI-H226 lung 107% | NCI-H322M lung 86.7% | NCI-H460 lung 72.4% | HOP-92 NSCLC 97.1% | NCI-H522 lung 96.4% | A549/ATCC NSCLC 84.3% | 786-0 renal 119% | COLO 205 colon 83%

COc1cc(CCNc2cnc3cc(N)cc(N)c3n2)cc(OC)c1
inactive: NCI-H23 lung 107% | NCI-H226 lung 99.4% | NCI-H322M lung 102% | NCI-H460 lung 120% | HOP-92 NSCLC 154% | NCI-H522 lung 98.2% | A549/ATCC NSCLC 112% | 786-0 renal 101% | COLO 205 colon 136%

c1ccc(Nc2ncc3c(n2)-c2cccn2CC3)cc1
inactive: NCI-H23 lung 98.7% | NCI-H226 lung 59.2% | NCI-H322M lung 86.9% | NCI-H460 lung 95.9% | HOP-92 NSCLC 77.4% | NCI-H522 lung 85.8% | A549/ATCC NSCLC 113% | 786-0 renal 98.7% | COLO 205 colon 112%

O=Nc1c(-c2c(O)[nH]c3cc(Br)ccc23)[nH]c2ccccc12
active: NCI-H23 lung -80.8% | NCI-H226 lung -39.4% | NCI-H460 lung -72.8% | NCI-H522 lung -29% | A549/ATCC NSCLC -61.9% | 786-0 renal 6.13% | COLO 205 colon -100%
inactive: NCI-H322M lung 16.6% | HOP-92 NSCLC 14.4%

O=C1/C(=N\c2cc(=O)[nH]n2S(=O)(=O)c2ccccc2)Nc2ccccc21
inactive: NCI-H23 lung 107% | NCI-H226 lung 92.4% | NCI-H322M lung 105% | NCI-H460 lung 105% | HOP-92 NSCLC 89.6% | NCI-H522 lung 96.7% | A549/ATCC NSCLC 111% | 786-0 renal 106% | COLO 205 colon 114%

c1ccc(Nc2ccccn2)cc1
inactive: NCI-H23 lung 103% | NCI-H226 lung 130% | NCI-H322M lung 106% | NCI-H460 lung 115% | HOP-92 NSCLC 97.9% | NCI-H522 lung 91.7% | A549/ATCC NSCLC 98.9% | 786-0 renal 95.1% | COLO 205 colon 99.8%

CCOC(=O)c1cc(-c2ccc(OC)cc2)[nH]c1NNC(=O)CCOC
inactive: NCI-H23 lung 114% | NCI-H226 lung 105% | NCI-H322M lung 118% | NCI-H460 lung 119% | HOP-92 NSCLC 73.1% | NCI-H522 lung 98% | A549/ATCC NSCLC 99.9% | 786-0 renal 84.3% | COLO 205 colon 109%

CCC(C)(C)c1ccc(OCCCCCCN2CCNCC2)cc1
active: COLO 205 colon -50%
inactive: NCI-H23 lung 60% | NCI-H226 lung 92.7% | NCI-H322M lung 76.1% | NCI-H460 lung 17.7% | HOP-92 NSCLC 51.3% | NCI-H522 lung 95.5% | A549/ATCC NSCLC 53.5% | 786-0 renal 59.5%

COc1ccc2oc(=O)cc(CN3C(=O)S/C(=C\c4ccc(Cl)cc4)C3=O)c2c1
inactive: NCI-H23 lung 90.9% | NCI-H226 lung 92.3% | NCI-H322M lung 104% | NCI-H460 lung 102% | HOP-92 NSCLC 86.5% | NCI-H522 lung 79.6% | A549/ATCC NSCLC 97.9% | 786-0 renal 93.1% | COLO 205 colon 136%

COc1cc(NC(=O)CSc2nc3ccc(Cl)cc3c(=O)n2-c2ccc(F)cc2)cc(OC)c1OC
inactive: NCI-H23 lung 85.2% | NCI-H226 lung 83.2% | NCI-H322M lung 86.9% | NCI-H460 lung 91.3% | HOP-92 NSCLC 36% | NCI-H522 lung 79.5% | A549/ATCC NSCLC 83.8% | 786-0 renal 75.2% | COLO 205 colon 107%

CC(=O)Nc1nc(C)c(C(=O)NN)s1
active: HOP-92 NSCLC 3.84%
inactive: NCI-H23 lung 103% | NCI-H226 lung 92.1% | NCI-H322M lung 96% | NCI-H460 lung 115% | NCI-H522 lung 97.5% | A549/ATCC NSCLC 101% | 786-0 renal 93% | COLO 205 colon 108%

COc1cc(Cn2ccc3c2-c2oncc2CC3)cc(OC)c1
active: NCI-H460 lung 7.4%
inactive: NCI-H23 lung 30.1% | NCI-H226 lung 67.4% | NCI-H322M lung 33.2% | HOP-92 NSCLC 57.5% | NCI-H522 lung 29.3% | A549/ATCC NSCLC 36% | 786-0 renal 50.9% | COLO 205 colon 26.1%

c1ccc2[nH]c(-c3ccc(OCCCCCOc4ccc(-c5nc6ccccc6[nH]5)cc4)cc3)nc2c1
inactive: NCI-H23 lung 40.9% | NCI-H226 lung 103% | NCI-H322M lung 72.7% | NCI-H522 lung 30.9% | A549/ATCC NSCLC 12.7% | 786-0 renal 14.7% | COLO 205 colon 121%
active: NCI-H460 lung -19.8% | HOP-92 NSCLC -75%

COc1ccc(C2=C/C(=C\c3ccc(Cl)cc3)C(=O)NN2C(=S)NN)cc1
inactive: NCI-H23 lung 92.5% | NCI-H226 lung 87.6% | NCI-H322M lung 102% | NCI-H460 lung 102% | HOP-92 NSCLC 74% | NCI-H522 lung 83.9% | A549/ATCC NSCLC 101% | 786-0 renal 104% | COLO 205 colon 114%

CCC(C)C1NC(=O)C(CCCCN)NC(=O)C(CCCCN)NC(=O)C(CC(C)C)NC(=O)C(CCCCN)NC(=O)C(C(C)CC)NC(=O)C(C(C)C)NC(=O)C(C(C)CC)NC(=O)C(CCCCN)NC(=O)C(CCCCN)NC(=O)C(C)NC(=O)C(CCCCN)NC(=O)C(CC(C)C)NC1=O (stereo unspecified)
active: HOP-92 NSCLC -9.52% | NCI-H522 lung 9.29% | COLO 205 colon -59.4%
inactive: NCI-H23 lung 16.6% | NCI-H226 lung 46.8% | NCI-H322M lung 82% | NCI-H460 lung 14.8% | A549/ATCC NSCLC 20.2% | 786-0 renal 20.8%

COC(=O)c1ccc2[nH]c(O)c(C(=Nc3ccc(N(C)C(=O)CN4CCN(C)CC4)cc3)c3ccc4c(c3)OCO4)c2c1
active: NCI-H23 lung 5.66% | NCI-H460 lung 8.35% | NCI-H522 lung 2.17% | A549/ATCC NSCLC 5.98% | COLO 205 colon -54.4%
inactive: NCI-H226 lung 23.3% | NCI-H322M lung 21% | HOP-92 NSCLC 36.9% | 786-0 renal 14.4%

COc1ccc(C(O)(c2ccccc2)C(C(=O)O)c2ccccc2)cc1 (stereo unspecified)
inactive: NCI-H23 lung 102% | NCI-H226 lung 106% | NCI-H322M lung 105% | NCI-H460 lung 116% | HOP-92 NSCLC 63% | NCI-H522 lung 98.5% | 786-0 renal 103% | COLO 205 colon 111%

CC(=O)NNC(=O)c1sc(NC(C)=O)nc1C
inactive: NCI-H23 lung 98.2% | NCI-H226 lung 93.1% | NCI-H322M lung 121% | NCI-H460 lung 108% | HOP-92 NSCLC 57.4% | NCI-H522 lung 139% | A549/ATCC NSCLC 104% | 786-0 renal 122% | COLO 205 colon 108%

COc1ccc(C(=O)c2no[n+]([O-])c2C(=O)c2ccc(OC)cc2)cc1
active: NCI-H522 lung -88.3% | 786-0 renal -98.7%
inactive: NCI-H23 lung 89.6% | NCI-H226 lung 41.7% | NCI-H322M lung 83.8% | NCI-H460 lung 89.8% | A549/ATCC NSCLC 94.8%

O=C(N/N=C\c1ccc(-c2ccc(Br)cc2)o1)c1cc2oc(-c3cccc(C(F)(F)F)c3)cc2[nH]1
inactive: NCI-H23 lung 96.8% | NCI-H226 lung 106% | NCI-H322M lung 70.6% | NCI-H460 lung 91.5% | HOP-92 NSCLC 111% | NCI-H522 lung 122% | A549/ATCC NSCLC 38.3% | COLO 205 colon 107%

CCOC(=O)C1C(=O)C(=O)N(C(C)C)C1C(=O)OCC (stereo unspecified)
inactive: NCI-H23 lung 97.3% | NCI-H226 lung 100% | NCI-H322M lung 104% | NCI-H460 lung 106% | HOP-92 NSCLC 83% | NCI-H522 lung 118% | 786-0 renal 107% | COLO 205 colon 118%

CCCCCc1ccnc(CC(=O)c2ccc(OC)cc2)c1
inactive: NCI-H23 lung 93.8% | NCI-H226 lung 88.6% | NCI-H322M lung 104% | NCI-H460 lung 95.2% | HOP-92 NSCLC 69.5% | NCI-H522 lung 66.6% | 786-0 renal 98.9% | COLO 205 colon 87.3%

CCOP1(=O)CC(C)=C(Cl)C(P(=O)(O)O)C1 (stereo unspecified)
inactive: NCI-H23 lung 93.3% | NCI-H226 lung 99.9% | NCI-H322M lung 108% | NCI-H460 lung 114% | HOP-92 NSCLC 89.1% | NCI-H522 lung 89.7% | A549/ATCC NSCLC 94.8% | COLO 205 colon 110%

O=C(/C=C\c1ccccc1Cl)c1ccccc1
inactive: NCI-H23 lung 91.9% | NCI-H226 lung 86.2% | NCI-H322M lung 104% | NCI-H460 lung 95.4% | HOP-92 NSCLC 112% | NCI-H522 lung 100% | 786-0 renal 93.9% | COLO 205 colon 120%

O=C(Cc1ccccc1[N+](=O)[O-])c1ccc2c(c1)OCO2
inactive: NCI-H23 lung 99.3% | NCI-H226 lung 97.1% | NCI-H322M lung 103% | NCI-H460 lung 101% | NCI-H522 lung 91.7% | A549/ATCC NSCLC 98.1% | 786-0 renal 94.3% | COLO 205 colon 116%

O=[N+]([O-])c1ccc(-c2ncc(-c3ccc(O)cc3O)[nH]2)cc1
inactive: NCI-H23 lung 105% | NCI-H226 lung 102% | NCI-H322M lung 116% | NCI-H460 lung 109% | HOP-92 NSCLC 88.5% | NCI-H522 lung 124% | A549/ATCC NSCLC 44.9% | COLO 205 colon 112%

Cc1c(O)c(N=Nc2ccc(C(=O)O)c(O)c2)c2ccccc2c1O
inactive: NCI-H23 lung 92.3% | NCI-H226 lung 104% | NCI-H322M lung 105% | NCI-H460 lung 96.7% | HOP-92 NSCLC 77.7% | NCI-H522 lung 100% | A549/ATCC NSCLC 78.9% | 786-0 renal 104% | COLO 205 colon 119%

N=C(N)N=Nc1ccc(NN=C(N)N)c2ccccc12
inactive: NCI-H23 lung 106% | NCI-H226 lung 117% | NCI-H322M lung 97% | NCI-H460 lung 108% | HOP-92 NSCLC 93.7% | NCI-H522 lung 87.1% | A549/ATCC NSCLC 97.8% | 786-0 renal 95.3% | COLO 205 colon 111%
